Compound activity deposited in PubChem BioAssay by Johns Hopkins Ion Channel Center.
Most compounds without a hit are left out; they make up all but 1.6% or so of the library.
KCNQ2 pot = potentiators of rat KCNQ2 potassium channel; O88943; 310,000 tested, 0.54% active; B-score at 10 µM; AID 2239; CHO-K1 KCNQ2, FluxOR thallium flux fluorescence; active compounds read high;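 active means fluorescence ratio B-score at least 3 SD of library B-scores, with initial fluorescence B-score within 3 of them, cut at about 5.3 in these data; same plate scores as AID 2156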;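 further: B-score of peak minus minimum over baseline fluorescence ratio after K+ and Tl+ stimulus; positive B-score means potentiation of KCNQ2 with more thallium influx and brighter signal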
KCNQ2 block = KCNQ2 (rat) channel inhibition. O88943. B-score at 10 µM. AID 2156. 310,000 tested, 1.1% active. CHO-K1 KCNQ2, FluxOR thallium flux, 20 min; active compounds read low;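 active means fluorescence ratio B-score at most minus 3 library SDs, with starting brightness B-score within 2 library SDs, cut at about -5.5 in these data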
Active calls of the source: *; i = inactive; / = no result given.

SMILES	KCNQ2 pot	KCNQ2 block
COCCn1c(=NC(=O)c2ccc(S(=O)(=O)N3CCc4ccccc4C3)cc2)sc2cc(OC)ccc21	/	i
COc1ccccc1N(CC(=O)N1CCOCC1)S(C)(=O)=O	0.25	i
Cc1ccc(NC(=O)CSC2=NN3CCCC(=O)N=C3S2)cc1Cl	/	i
COc1ccc(CN(CC(O)COc2cccc3[nH]cc(C)c23)C(C)(C)C)cc1 (centres undefined)	-5.9	-5.9*
CCCN1CC=C2C(C#N)=C(N)C(C#N)(C#N)C(c3cccc(OC)c3OC)C2C1 (centres undefined)	/	i
Cc1ccc(C(=O)NCc2ccncc2)cc1S(=O)(=O)Nc1cccc(C)c1C	/	i
O=C(NCc1ccco1)c1cc2nc(-c3ccc4c(c3)OCO4)cc(C(F)(F)F)n2n1	-8.2	-8.2*
COc1ccc(CN2CCc3c([nH]c4ccccc34)C2)c(OC)c1C	1.8	i
Cc1nc(N2CCN(Cc3ccc4c(c3)OCO4)CC2)c2cc(-c3ccccc3)sc2n1	-6.4	-6.4*
C=CCNc1nc(Nc2cc(Cl)ccc2OC)nc(OC)n1	0.98	i
O=C(NCCO)C(=O)c1c(-c2ccc(Cl)cc2)cc2ccccn12	/	i
CC(C)CSC1=NSC2=NC(=O)/C(=C\c3cccs3)C(=N)N12	7.4*	i
O=C(c1ccc2ccccc2c1)N1CCN(c2ccccc2)CC1	-5.6	-5.6*
COc1ccccc1/C=C/CN1CCCC(CO)(Cc2cccc(Cl)c2)C1 (centres undefined)	/	i
Cc1cc(C)cc(N(CC(=O)NCc2ccco2)S(=O)(=O)c2c(C)noc2C)c1	/	i
CC(C)c1nc(SCC(=O)Nc2ccc3c(c2)OCCO3)n[nH]1	/	i
Cc1ccc(N2C(=O)[C@@H]3[C@H](C2=O)C2c4ccccc4C=CN2[C@@H]3C(=O)c2ccco2)c(C)c1 (some centres undefined)	-6.4	-6.4*
N#Cc1c(-c2ccccc2)c(-c2ccccc2)n(Cc2ccco2)c1NC(=O)c1cccs1	-6.3	-6.3*
Cc1cc(Oc2ccc(C)c(Cl)c2)nc(SCC(=O)c2ccccc2)n1	7*	i
Cc1ccc(CNS(=O)(=O)c2ccc3c(c2)n(C)c(=O)c(=O)n3C)cc1	0.13	i
N#C/C(=C\c1ccc([N+](=O)[O-])cc1)C(=O)NCCCn1ccnc1	-5.6	-5.6*
COc1cc2c(cc1OC)C1(CCCCC1)CN(C)C2	0.57	i
COc1ccc(C2Cc3ccccc3C(=O)O2)cc1 (centres undefined)	/	i
c1ccc(Cn2c(CNc3nc4ccccc4n3CCN3CCCCC3)nc3ccccc32)cc1	-7.3	-7.3*
Cn1c(=O)c([N+](=O)[O-])c(NCCCn2ccnc2)c2ccccc21	/	i
SMILES	KCNQ2 pot	KCNQ2 block
CCN(CC(=O)Nc1ccc(NC(C)=O)cc1)C(=O)c1ccc(NC2CC2)c([N+](=O)[O-])c1	/	i
CNC(=S)N/N=C/c1cc(Br)cc(Br)c1O	7*	i
COc1ccccc1C(=O)Nn1c(C2CCC2)nc2ccccc2c1=O	/	i
O=C(CSc1nnc(-c2ccc(Br)cc2)n1CCc1ccccc1)NC1CCS(=O)(=O)C1 (centres undefined)	/	i
CCSC1(SCC)N=C(N)C2(C#N)C(c3ccc(F)cc3)C12C#N (centres undefined)	-5.9	-5.9*
CSc1nsc(SCC(=O)Nc2ccc(C(=O)O)cc2)n1	0.97	i
O=C(NCC(c1cccs1)N1CCOCC1)C1CCN(S(=O)(=O)c2ccccc2C(F)(F)F)CC1 (centres undefined)	3.1	i
CC(C(=O)Nc1ccccn1)N1C(=O)c2ccccc2S1(=O)=O (centres undefined)	0.04	i
COc1cc(NC(=O)c2cc(CC(C)C)on2)c(OC)cc1Cl	-7.8	-7.8*
CCCCN(c1ccccc1)S(=O)(=O)N(C)C	/	i
Cc1cc(C(=O)NC2CC(C)(C)Cc3c2cnn3-c2ccccc2C)c(C)o1 (centres undefined)	-5.7	-5.7*
Cc1cc(C(=O)NCC(=O)OC(C(=O)Nc2cc(C(F)(F)F)ccc2Cl)c2ccccc2)ccc1[N+](=O)[O-] (centres undefined)	-5.8	-5.8*
COc1ccc(-c2nc3ccccc3n2Cc2ccccc2)cc1	/	i
COc1ccc(C2=NOC(C(=O)N(C)Cc3ccccc3)C2)cc1 (centres undefined)	/	i
CN1CCN(C(=S)NC(=O)c2ccccc2Br)CC1	/	i
O=C(Nc1ccccc1O)C(c1ccccc1)c1ccccc1	-6.5	-6.5*
COC(=O)c1ccc(COc2ncnc3ccccc23)o1	/	i
CCOc1cc(C)c(C(C)C)cc1S(=O)(=O)n1cnc(C)c1	8.7*	i
C[C@H]1[C@H](C)CC[C@]2(C)CC[C@]3(C)C(=CC[C@@H]4[C@@]5(C)CC[C@@H](O)[C@](C)(C(=O)O)[C@@H]5CC[C@]43C)[C@H]12	-9.2	-9.2*
COc1ccc(-c2nc(N3CCCCCC3)sc2C(=O)c2ccccc2)cc1	/	i
